Assay outcomes as filed in PubChem BioAssay.
Only some compounds are listed: those with a hit (about 19% of all), similar ones and a draw of the others.
TDP1 cell CPT = growth inhibition of DT40 Tdp1-/-;hTDP1 cells with camptothecin (screen for TDP1 inhibitors); Potency, µM (titrated, usually from 46.2 µM), without a hit: at the highest dose activity change, negative = growth inhibition, actives largely listed as inhibitors; actives 12% (n = 420,000); AID 686979; chicken DT40 Tdp1-/-;hTDP1 cells + 20 nM CPT, ATP luminescence, 48 h; note: potency is the fitted concentration of half-maximal effect; % is set by controls: 0 for no effect and ±100 for the full control effect; nearly all actives have a fitted effect of over 55% in size
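Cell growth measured by CellTiter-Glo luminescence after a minimum 48 h, 37 C compound exposure with 20 nM CPT in Tdp1-knockout DT40 cells stably expressing hTDP1, seeded 400/well; qHTS titration format.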
IL1B secr inh = inflammasome signaling inhibition, IL-1 beta readout | THP-1 LPS/ATP IL-1B secretion, AlphaLISA, 16 h; hits give low values | activity change, % at 57.5 µM | actives 4.7% (n = 360,000) | AID 743279; in the data active = activity change below about -50%; inconclusive = mostly about -30% to -49%; note: % is set by controls: 0 for no effect and ±100 for the full control effect
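THP-1 cells pretreated 1 hr with compounds (up to 57.5 uM final), then stimulated with LPS (250 ng/mL final) plus ATP (1.25 mM final); secreted IL-1B measured by AlphaLISA after 16 hr, decreased signal indicating inhibition.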
TGFb inhibitor = inhibitors of TGF-b signaling; HepG2 CAGA-GFP TGF-b/SMAD3 reporter, GFP fluorescence, 18 h; TGF-beta stimulated, 500 pg/mL final; Potency, µM (doses to about 46.1 µM), for the others: at the top dose activity, negative = inhibition, hits mostly inhibitors; actives 1.2% (n = 410,000); AID 588855; note: potency is the fitted concentration of half-maximal effect; % is set by controls: 0 for no effect and ±100 for the full control effect; nearly all actives have a fitted effect of over 65% in size
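Cell-based qHTS in HEPG2 carrying a CAGA-GFP Smad reporter; compounds added before 500 pg/mL final TGF-beta, 18 h incubation at 37 degrees C, GFP fluorescence quantified per cell by imaging cytometry.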
DT40 TDP1 no CPT = qHTS for Inhibitors of human tyrosyl-DNA phosphodiesterase 1 (TDP1): qHTS in cells in absence of CPT; DT40 Tdp1-/- hTDP1 cells, no CPT, ATP luminescence, 48 h; Potency, µM (highest dose often 46.2 µM), for inactives: at the highest dose activity change, negative = growth inhibition, usual class: inhibitors; actives 15% (n = 420,000); note: potency is the fitted concentration of half-maximal effect; % is set by controls: 0 for no effect and ±100 for the full control effect; nearly all actives have a fitted effect of over 55% in size
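Cells were dispensed at 400 per well, compounds added by pin tool, plates incubated ≥48 hr at 37 °C, then CellTiter-Glo added for 30 min at room temperature before luminescence reading. Line: DT40 Tdp1-/- complemented with hTDP1; camptothecin omitted.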
HepG2 viability = counter-screen for TGF-b inhibitors: cytotoxicity in HepG2 cells; actives 0.76% (n = 410,000); Potency, µM (titrated, usually from 46.1 µM), for inactives: at the highest dose activity change, negative = cytotoxicity, usual class: cytotoxic; HepG2 CAGA-GFP viability, ATP luminescence, 18 h; AID 588856; note: potency is the fitted concentration of half-maximal effect
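CellTiter-Glo luminescence gave cytotoxicity after 18 hours at 37 degrees C. The cells were HepG2 CAGA-GFP in 1% FBS DMEM, stimulated with 500 pg/mL TGF-beta after compound addition. %Activity was normalised to no-cell wells (complete cell-killing) and DMSO (no toxicity), and curves were fitted and classified.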
ASM inhibitor = blocks human secretory acid sphingomyelinase; P17405; placental ASM, HMU-PC fluorogenic substrate, 60 min; Potency, µM (doses to about 57.5 µM), for inactives: top-dose activity change, negative = inhibition, actives largely listed as inhibitors; actives 0.006% (n = 340,000); note: potency is the fitted concentration of half-maximal effect
Target sequence (P17405 47-631 limits assumed): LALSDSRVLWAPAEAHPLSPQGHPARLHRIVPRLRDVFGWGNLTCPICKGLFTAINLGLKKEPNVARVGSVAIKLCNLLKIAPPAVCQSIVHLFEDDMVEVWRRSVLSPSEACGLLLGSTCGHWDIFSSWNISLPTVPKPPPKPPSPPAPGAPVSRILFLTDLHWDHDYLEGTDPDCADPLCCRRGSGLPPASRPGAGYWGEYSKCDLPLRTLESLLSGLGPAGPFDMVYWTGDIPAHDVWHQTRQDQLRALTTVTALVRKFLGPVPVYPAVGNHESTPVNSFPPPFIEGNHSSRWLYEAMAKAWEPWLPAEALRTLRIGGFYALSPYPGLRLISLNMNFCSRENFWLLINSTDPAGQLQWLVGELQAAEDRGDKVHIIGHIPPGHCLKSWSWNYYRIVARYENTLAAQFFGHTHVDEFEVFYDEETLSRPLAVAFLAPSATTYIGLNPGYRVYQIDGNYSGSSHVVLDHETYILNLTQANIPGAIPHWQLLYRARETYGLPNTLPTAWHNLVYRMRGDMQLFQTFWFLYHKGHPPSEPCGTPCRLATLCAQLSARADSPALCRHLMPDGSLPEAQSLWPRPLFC
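HMU-PC0 cleavage (9 uM final) by human placental ASM, 60 min at 37 °C following 10 min compound exposure at RT; stopped at pH 10, fluorescence Ex 386/Em 447 nm.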
Active calls of the source: *; ? = inconclusive; nt = not tested or not shown. Unless noted, calls come from the whole dose curve; as a rule, active = well fitted curve in the direction sought with a large enough effect; inconclusive = small, poorly fitted or top-dose-only effect, or another doubt; inactive = no such curve, though single readings can be large; an effect the other way counts as inactive or inconclusive.

SMILES | TDP1 cell CPT | IL1B secr inh | TGFb inhibitor | DT40 TDP1 no CPT | HepG2 viability | ASM inhibitor
CCOC(=O)c1ccccc1NS(=O)(=O)c1c(-c2ccc(C)cc2)csc1C(=O)OC | 6.51µM* | nt | ? | 5.8µM* | -12.5% | nt
NC1=NC(=O)/C(=C\c2ccc(-c3ccc(Cl)cc3)o2)S1 | ? | 55.4 | ? | 18.4µM* | -44.7% | 101.7%
Fc1ccccc1C(NCCc1ccc(Cl)cc1)c1nnc(-c2ccccc2)o1 (stereo not given) | 18.4µM* | nt | ? | ? | -15.4% | nt
CC(C)(C)C(=O)NC(=S)N1CCc2ccccc21 | -5.5% | 11.9 | -7.4% | -26.7% | -13.0% | 8.4%
CCC(CO)NC(=O)c1cccc(S(=O)(=O)N2c3ccccc3CC2C)c1 (stereo not given) | -8.2% | 14.1 | 4.6% | ? | -12.5% | -0.8%
CC(C)(C)C1CCc2onc(C(=O)Nc3cccnc3)c2C1 (stereo not given) | -15.3% | -24.6 | -0.5% | -18.7% | -21.8% | -1.8%
CC(C)c1ccc(NC(=O)c2ccc(F)c(S(=O)(=O)N3CCCC3)c2)cc1 | 10.3µM* | nt | -18.4% | ? | -12.7% | nt
N#Cc1ccc(C(=O)Nc2cc(-c3ccc(F)cc3)nn2-c2ccccc2)cc1 | 14.6µM* | -6.2 | ? | ? | -29.2% | -10.7%
